Measured values as given in PubChem BioAssay AID1159580 (chemical genetic matrix, 2015).
“And” between values parts separate entries of the source, which are not always exact repeats. Equal entries are not always repeated. Among all 5,500 compounds or so, about 2,000 (36%) were called active. Not shown: some 18% with an inconclusive outcome. Rule as the data show it: active = normalized growth mostly below about 0.91 (no sharp cut-off); inconclusive = no clear call, values can overlap the other calls; inactive = mostly above about 0.92. The list shows a part of the results.

Assay: chemical genetic growth profiling, strain panel (AID 1159580);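 also: tested at 20 µM; growth read once vehicle control cultures reached saturation at 30 °C; 1 = growth at the plate median or of vehicle wells; lower values mean less growth of the strain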
Conditions: S. cerevisiae deletion strains, growth OD

Measured: normalized growth

Nc1ccc(S(=O)(=O)Nc2ccnn2-c2ccccc2)cc1
inactive: locus YAL013W, strain DEP1, stronger effect = lower value 1.04 | locus YAL021C, strain ccr4, stronger effect = lower value 0.986 | locus YAL026C, strain drs2, stronger effect = lower value 0.977 | locus YAL030W, strain snc1, stronger effect = lower value 1.01 | locus YAL040C, strain CLN3, stronger effect = lower value 1.02 | locus YBL061C, strain skt5, stronger effect = lower value 1.01 | locus YBR009C, strain hhf1, stronger effect = lower value 1.01 | locus YBR021W, strain FUR4, stronger effect = lower value 0.994 | locus YBR023C, strain chs3, stronger effect = lower value 0.999 | locus YBR171W, strain sec66, stronger effect = lower value 0.993 | locus YBR229C, strain ROT2, stronger effect = lower value 1.01 | locus YBR231C, strain swc5, stronger effect = lower value 1.01 | locus YBR279W, strain paf1, stronger effect = lower value 0.996 | locus YCL011C, strain gbp2, stronger effect = lower value 0.982 | locus YCL016C, strain dcc1, stronger effect = lower value 0.999 | locus YCL029C, strain bik1, stronger effect = lower value 0.995 | locus YCL061C, strain MRC1 (second series), stronger effect = lower value 1.02 | locus YCL061C, strain MRC1, stronger effect = lower value 0.997 | locus YCL069W, strain vba3, stronger effect = lower value 0.991 | locus YCR088W, strain abp1, stronger effect = lower value 0.982 | locus YDL005C, strain med2, stronger effect = lower value 0.98 | locus YDL035C, strain GPR1, stronger effect = lower value 0.999 | locus YDL040C, strain nat1, stronger effect = lower value 0.993 | locus YDL074C, strain BRE1, stronger effect = lower value 1.02 | locus YDL101C, strain DUN1, stronger effect = lower value 1.02 | locus YDL134C, strain PPH21, stronger effect = lower value 0.995 | locus YDL185W, strain tfp1, stronger effect = lower value 1 | locus YDL192W, strain arf1, stronger effect = lower value 0.995 | locus YDR001C, strain nth1, stronger effect = lower value 0.994 | locus YDR069C, strain doa4, stronger effect = lower value 0.999 | locus YDR101C, strain arx1, stronger effect = lower value 1.01 | locus YDR137W, strain rgp1, stronger effect = lower value 0.938 | locus YDR150W, strain NUM1, stronger effect = lower value 1.02 and 1.01 | locus YDR159W, strain sac3, stronger effect = lower value 1.02 | locus YDR162C, strain NBP2, stronger effect = lower value 0.999 | locus YDR195W, strain ref2 0.961 | locus YDR297W, strain sur2, stronger effect = lower value 0.998 | locus YDR318W, strain mcm21, stronger effect = lower value 0.99 | locus YDR334W, strain swr1, stronger effect = lower value 0.95 | locus YDR335W, strain msn5, stronger effect = lower value 0.998 | locus YDR363W, strain ESC2, stronger effect = lower value 1.01 | locus YDR388W, stronger effect = lower value 1 | locus YDR392W, strain spt3, stronger effect = lower value 0.96 | locus YDR502C, strain sam2, stronger effect = lower value 1.03 | locus YEL003W, strain gim4, stronger effect = lower value 0.986 | locus YEL037C, strain rad23, stronger effect = lower value 0.991 | locus YEL061C, strain CIN8 (second series), stronger effect = lower value 0.992 | locus YEL061C, strain CIN8, stronger effect = lower value 1.01 | locus YER002W, strain NOP16, stronger effect = lower value 1.01 | locus YER015W, strain faa2, stronger effect = lower value 0.997 | locus YER016W, strain bim1, stronger effect = lower value 1.01 | locus YER110C, stronger effect = lower value 0.993 | locus YER111C, strain swi4, stronger effect = lower value 1.01 | locus YER155C, strain BEM2 (second series), stronger effect = lower value 1 | locus YER155C, strain BEM2, stronger effect = lower value 1.01 | locus YER167W, strain BCK2, stronger effect = lower value 1 | locus YFR010W, strain ubp6, stronger effect = lower value 0.986 | locus YGL078C, strain dbp3, stronger effect = lower value 0.999 | locus YGL086W, strain mad1, stronger effect = lower value 1 | locus YGL167C, strain pmr1, stronger effect = lower value 1 | locus YGL173C, strain kem1, stronger effect = lower value 0.986 | locus YGL227W, strain vid30, stronger effect = lower value 0.998 | locus YGL240W, strain doc1, stronger effect = lower value 1.02 | locus YGL248W, strain PDE1, stronger effect = lower value 1.01 | locus YGL253W, strain hxk2, stronger effect = lower value 0.988 | locus YGR135W, strain pre9, stronger effect = lower value 0.994 | locus YGR229C, strain SMI1, stronger effect = lower value 1.03 | locus YGR252W, strain gcn5, stronger effect = lower value 0.958 | locus YHR013C, strain ard1, stronger effect = lower value 1.04 | locus YHR027C, strain rpn1, stronger effect = lower value 0.987 | locus YHR030C, strain SLT2, stronger effect = lower value 1.01 and 0.958 | locus YHR079C, strain IRE1 (second series), stronger effect = lower value 0.994 | locus YHR079C, strain IRE1, stronger effect = lower value 0.967 | locus YHR094C, strain hxt1, stronger effect = lower value 0.988 | locus YHR129C, strain ARP1, stronger effect = lower value 1.01 | locus YHR142W, strain chs7, stronger effect = lower value 0.965 | locus YHR200W, strain rpn10, stronger effect = lower value 0.991 | locus YIL066C, strain RNR3, stronger effect = lower value 1.02 | locus YIL073C, strain SPO22, stronger effect = lower value 0.972 | locus YIL125W, strain kgd1, stronger effect = lower value 1 | locus YIR030C, strain dcg1, stronger effect = lower value 0.993 | locus YJL092W, strain hpr5, stronger effect = lower value 0.984 | locus YJL095W, strain BCK1 (second series), stronger effect = lower value 0.996 | locus YJL095W, strain BCK1, stronger effect = lower value 1.05 and 0.981 | locus YJL115W, strain asf1, stronger effect = lower value 0.965 | locus YJL129C, strain trk1, stronger effect = lower value 0.991 | locus YJL134W, strain LCB3, stronger effect = lower value 1 | locus YJL154C, strain vps35, stronger effect = lower value 0.979 | locus YJL164C, strain tpk1, stronger effect = lower value 0.994 | locus YJL166W, strain qcr8, stronger effect = lower value 1.01 | locus YJL168C, strain set2, stronger effect = lower value 0.996 | locus YJL187C, strain SWE1 (second series), stronger effect = lower value 1.02 | locus YJL187C, strain SWE1, stronger effect = lower value 1 | locus YJR043C, strain POL32, stronger effect = lower value 1 | locus YJR066W, strain TOR1, stronger effect = lower value 0.888
